# Source: PubChem BioAssay
# Unmarked numbers belong to inactive results. Entries that show only a call come without a potency. For some assays here: Potency and affinity values are given separately. Activity calls are given as the source filed them. Unless noted, the rule behind the calls is not given here.
# Key:
# [1] = antimalarial activity against Dd2 strain (AID 2302;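 active = growth inhibition above 50% at the single 2 µM test dose, taken to imply half-maximal potency below 2 µM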); details: P. falciparum Dd2 in RBCs, LDH growth readout, 72 h; at 2 µM; hits give high values
# [2] = human hepatoma cell viability loss – ATP luminescence, cytotoxicity control for P. falciparum antimalarial project, primary screen (AID 2303;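 active = inhibition above 50%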); details: HepG2 viability, 24-48 h, at 10 µM, hits give high values
# [3] = target: L-lactate dehydrogenase (Plasmodium falciparum (isolate CDC / Honduras)) (UniProt Q27743); experiment: PfLDH activity inhibition – cell lysate, 3D7 strain, counter-screen for P. falciparum growth inhibition project (AID 2304); details: P. falciparum 3D7 crude extract, LDH APAD/NBT absorbance; at 2 µM; hits give high values
# Sequence of L-lactate dehydrogenase (Plasmodium falciparum (isolate CDC / Honduras)) (Q27743 whole entry, looked up): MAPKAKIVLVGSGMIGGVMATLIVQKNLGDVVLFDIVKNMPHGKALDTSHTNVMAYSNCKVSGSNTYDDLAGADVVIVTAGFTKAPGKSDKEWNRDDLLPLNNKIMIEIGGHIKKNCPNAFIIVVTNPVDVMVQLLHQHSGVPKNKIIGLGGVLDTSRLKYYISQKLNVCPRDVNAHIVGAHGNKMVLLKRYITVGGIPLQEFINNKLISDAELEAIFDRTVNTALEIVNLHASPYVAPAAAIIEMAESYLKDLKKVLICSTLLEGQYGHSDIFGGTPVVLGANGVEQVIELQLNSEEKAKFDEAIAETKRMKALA
# [4] = inhibition of 3D7 malaria parasite growth – strain 3D7 (AID 2306); details: P. falciparum 3D7 erythrocytic growth, LDH absorbance, 72 h; at 2 µM; hits give high values
# [5] = target: Calcium-dependent protein kinase 1 (Plasmodium falciparum (isolate 3D7)) (UniProt P62344); experiment: PfCDPK1 kinase inhibitors, biochemical, TCAMS library (AID 1159585; cut-off not given, nearly all actives have IC50 up to about 0.98 µM;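 note: inhibitors leave more ATP so luminescence rises with inhibition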); details: recombinant PfCDPK1, Kinase-Glo ATP depletion luminescence
# Sequence of Calcium-dependent protein kinase 1 (Plasmodium falciparum (isolate 3D7)) (P62344 whole entry, looked up): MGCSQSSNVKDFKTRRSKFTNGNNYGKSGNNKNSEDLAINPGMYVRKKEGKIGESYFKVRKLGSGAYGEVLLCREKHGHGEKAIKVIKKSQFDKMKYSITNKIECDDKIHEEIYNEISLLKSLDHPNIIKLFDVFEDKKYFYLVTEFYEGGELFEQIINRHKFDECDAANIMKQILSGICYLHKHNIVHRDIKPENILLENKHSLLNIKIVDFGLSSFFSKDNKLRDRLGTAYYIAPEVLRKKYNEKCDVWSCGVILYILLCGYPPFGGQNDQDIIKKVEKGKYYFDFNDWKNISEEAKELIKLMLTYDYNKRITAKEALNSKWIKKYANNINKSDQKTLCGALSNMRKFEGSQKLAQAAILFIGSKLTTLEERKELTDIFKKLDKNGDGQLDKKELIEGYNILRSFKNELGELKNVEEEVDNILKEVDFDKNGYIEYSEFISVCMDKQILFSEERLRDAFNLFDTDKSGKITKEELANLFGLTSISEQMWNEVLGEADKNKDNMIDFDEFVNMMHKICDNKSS
# [6] = target: Plasmodium falciparum protein kinase 6 (PK6, PF3D7_1337100) (UniProt Q8IDW1); experiment: PfPK6 kinase inhibitors, biochemical, TCAMS library (AID 1159586); details: recombinant PfPK6, Kinase-Glo ATP depletion luminescence
# Sequence of Plasmodium falciparum protein kinase 6 (PK6, PF3D7_1337100) (Q8IDW1 1-305): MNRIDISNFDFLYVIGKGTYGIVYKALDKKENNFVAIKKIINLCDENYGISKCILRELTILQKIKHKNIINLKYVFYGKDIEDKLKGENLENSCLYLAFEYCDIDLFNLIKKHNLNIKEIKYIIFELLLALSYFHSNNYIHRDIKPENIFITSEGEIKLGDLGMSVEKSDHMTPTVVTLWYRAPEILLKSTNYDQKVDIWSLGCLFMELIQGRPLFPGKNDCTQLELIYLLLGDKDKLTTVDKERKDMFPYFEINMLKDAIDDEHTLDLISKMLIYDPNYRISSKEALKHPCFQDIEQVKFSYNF
# [7] = target: Protein kinase 7 (PK7), Plasmodium falciparum 3D7 (PF3D7_0213400) (UniProt Q7YTF7); experiment: inhibition of Plasmodium PK7 catalytic activity – biochemical, TCAMS antimalarial set, Kinase-Glo luminescence (AID 1159587); details: recombinant PfPK7, Kinase-Glo ATP depletion luminescence
# Sequence of Protein kinase 7 (PK7), Plasmodium falciparum 3D7 (PF3D7_0213400) (Q7YTF7 1-343): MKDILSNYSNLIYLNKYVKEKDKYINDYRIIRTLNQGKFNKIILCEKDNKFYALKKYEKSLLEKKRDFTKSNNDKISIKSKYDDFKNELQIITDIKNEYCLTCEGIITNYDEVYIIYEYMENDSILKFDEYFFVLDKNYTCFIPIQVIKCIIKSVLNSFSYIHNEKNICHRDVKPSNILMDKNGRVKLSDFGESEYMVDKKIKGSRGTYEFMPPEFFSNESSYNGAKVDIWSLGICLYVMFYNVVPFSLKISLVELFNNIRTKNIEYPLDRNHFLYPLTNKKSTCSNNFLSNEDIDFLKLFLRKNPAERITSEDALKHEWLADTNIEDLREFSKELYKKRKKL
# [8] = target: Calcium-dependent protein kinase 4 (Plasmodium falciparum (isolate 3D7)) (UniProt Q8IBS5); experiment: PfCDPK4 kinase inhibitors, biochemical, TCAMS library (AID 1159588; cut-off not given, nearly all actives have IC50 up to about 0.91 µM); details: recombinant PfCDPK4, Kinase-Glo ATP depletion luminescence
# Sequence of Calcium-dependent protein kinase 4 (Plasmodium falciparum (isolate 3D7)) (Q8IBS5 whole entry, looked up): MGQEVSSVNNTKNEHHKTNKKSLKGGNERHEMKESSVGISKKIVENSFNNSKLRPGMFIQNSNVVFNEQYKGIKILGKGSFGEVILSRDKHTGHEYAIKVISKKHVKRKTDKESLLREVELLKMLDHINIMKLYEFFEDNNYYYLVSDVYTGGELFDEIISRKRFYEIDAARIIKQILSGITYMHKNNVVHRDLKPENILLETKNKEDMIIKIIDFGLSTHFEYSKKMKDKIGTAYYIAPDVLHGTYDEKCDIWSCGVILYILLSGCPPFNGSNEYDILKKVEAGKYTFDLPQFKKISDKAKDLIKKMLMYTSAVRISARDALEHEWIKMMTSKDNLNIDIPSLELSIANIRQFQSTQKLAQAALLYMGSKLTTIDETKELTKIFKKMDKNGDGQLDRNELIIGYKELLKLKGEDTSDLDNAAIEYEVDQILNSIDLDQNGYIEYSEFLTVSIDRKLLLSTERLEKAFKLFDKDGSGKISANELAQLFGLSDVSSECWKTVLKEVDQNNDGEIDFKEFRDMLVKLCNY
Structure (SMILES),growth inhibition [1],inhibition [2],inhibition [3] [%],growth inhibition [4],outcome [5],outcome [6],outcome [7],outcome [8]
CN1CCc2cc(Br)c(O)cc2C1Cc1ccccc1Cl (stereo not given),88% (active),2%,-2,98% (active),inactive,inactive,inactive,inactive
Cn1nc(-c2ccc(NC(=O)Nc3cc(C(F)(F)F)cc(C(F)(F)F)c3)c(F)c2)c2cnc(NCCN3CCOCC3)nc21,37%,43%,-6,94% (active),inactive,inactive,inactive,inactive
Cc1cccc2[nH]c(-c3ccc(-c4cccc(CNCc5ccccc5)c4)s3)nc12,50% (active),3%,-3,99% (active),inactive,inactive,inactive,inactive
Cc1ccc(C(=O)Nc2ccc(C)c(OC3CCN(Cc4ccco4)C3)c2)cc1 (stereo not given),49%,10%,3,90% (active),inactive,inactive,inactive,inactive
NC(N)=NCCN(Cc1ccccc1)c1ccc(Cl)cc1,99% (active),-7%,-3,100% (active),inactive,inactive,inactive,inactive
O=C(Cc1ccccc1)NC(c1ccccc1)c1ccc2cccnc2c1O (stereo not given),61% (active),49%,3,89% (active),inactive,inactive,inactive,inactive
CC1(C)N=C(N)N=C(N)N1OCc1ccc2ccccc2c1,97% (active),65% (active),-9,94% (active),inactive,inactive,inactive,inactive
CC(C)(C)CC(C)(C)c1ccc(O)c(CNC2CCCCC2)c1,99% (active),92% (active),4,98% (active),inactive,inactive,inactive,inactive
CNc1ccc(CNCc2ccc(-c3ccc(-c4nc5ccc(C(F)(F)F)cc5[nH]4)s3)cc2)cc1,97% (active),44%,-2,102% (active),inactive,inactive,inactive,inactive
Cn1c(CN2CCC(N3CCc4cc(NC(=O)c5ccco5)ccc43)C2)cc2ccccc21 (stereo not given),92% (active),-1%,-3,91% (active),inactive,inactive,inactive,inactive
CCCCOc1ccccc1C(=O)NCc1csc(-c2ccccc2)n1,91% (active),17%,0,93% (active),inactive,inactive,inactive,inactive
CC(CN(C)C)C(=O)Nc1cccc(-c2ccc(-c3nc4ccccc4[nH]3)s2)c1 (stereo not given),47%,13%,7,100% (active),inactive,inactive,inactive,inactive
COc1ccc(Nc2nccc(N3CCC(NC(=O)Nc4cccc(OC)c4)C3)n2)cc1 (stereo not given),48%,23%,-1,99% (active),inactive,inactive,inactive,inactive
CC(C)[C@H](NC(=O)c1ccc(O)c(-c2cccc(C(F)(F)F)c2)c1)C(=O)NC1CCCc2ccccc21 (stereo not given in full),25%,2%,7,82% (active),inactive,inactive,inactive,inactive
CCCNCc1ccc(-c2ccc(CN(CCOC)C(=O)[C@H]3CCCO3)cc2)nc1,6%,1%,-3,98% (active),inactive,inactive,inactive,inactive
Cn1cnnc1Sc1ccc(CN2CCOc3ccc(C4=CCCCC4)cc3C2)o1,97% (active),1%,3,98% (active),inactive,inactive,inactive,inactive
O=S(=O)(NCCN1CCCC1)c1cccc(-c2cccc(CNCc3ccccc3)c2)c1,73% (active),32%,-7,97% (active),inactive,inactive,inactive,inactive
COc1ccc(F)cc1-c1ccc(C(=O)N2CCCN(c3ccc(C#N)cn3)CC2)cc1,100% (active),9%,-2,99% (active),inactive,inactive,inactive,inactive
CC(=O)c1ccc(-c2ccc(C(=O)NCCCCN3CCC(c4ccc5c(c4OCC(N)=O)CCCC5)CC3)cc2)s1,4%,26%,-4,90% (active),inactive,inactive,inactive,inactive
OC(c1ccc(Cl)cc1)(c1ccc(Cl)cc1)C(c1ccc(Cl)cc1)n1ccnc1 (stereo not given),100% (active),15%,-3,101% (active),inactive,inactive,inactive,inactive

Structure (SMILES),growth inhibition [1],inhibition [2],inhibition [3] [%],growth inhibition [4],outcome [5],outcome [6],outcome [7],outcome [8]
C[C@@H](Oc1cc(-n2cnc3ccc(OCC4CCN(S(C)(=O)=O)CC4)cc32)sc1C(N)=O)c1ccccc1C(F)(F)F,50% (active),31%,5,84% (active),inactive,inactive,inactive,inactive
COc1ccc(-n2ccnc2)cc1CNC1CCN(CC2Cn3c(=O)ccc4ccc(F)c2c43)CC1 (stereo not given),18%,25%,-1,99% (active),inactive,inactive,inactive,inactive
CNc1nc(Nc2ccccc2C)nc2ccccc12,81% (active),17%,-1,101% (active),inactive,inactive,inactive,inactive
Cc1ccccc1CNC(=O)Nc1cccc(-c2csc(N=C(N)N)n2)c1,14%,2%,-2,99% (active),inactive,inactive,inactive,inactive
COc1ccc2nccc([C@@H](O)CN3CCC(NCCNc4cccc(F)c4)CC3)c2c1,73% (active),11%,0,98% (active),inactive,inactive,inactive,inactive
CC(C)(C)c1ccc(NC(=O)c2ccc(CN3CCCN(CC4CCCCC4)CC3)cc2)cc1,64% (active),54% (active),-1,99% (active),inactive,inactive,inactive,inactive
CCN(CC)CCN(Cc1ccc(-c2ccc(Cl)cc2)cc1)C(=O)Cn1c(CCc2cccc(F)c2F)nc(=O)c2ccccc21,75% (active),45%,-4,101% (active),inactive,inactive,inactive,inactive
CCOc1cc(C(=O)NCCN2CCCCC2)ccc1-c1nc2ccc(Cl)cc2[nH]1,8%,4%,-3,99% (active),inactive,inactive,inactive,inactive
CC(C)CC(=O)N(Cc1ccc(-c2ccc(CNC3Cc4ccccc4C3)cc2)cc1)C1CCNCC1,65% (active),20%,-5,85% (active),inactive,inactive,inactive,inactive
Cc1cc2c(cc1C(F)(F)F)N(C(=O)Nc1ccc(OCCN(C)C)c(C(F)(F)F)c1)CC2,23%,38%,-2,93% (active),inactive,inactive,inactive,inactive
CC(C)CNCc1ccc(OCc2cccc(COc3ccc(CNCC(C)C)cc3I)c2)c(I)c1,84% (active),23%,-4,98% (active),inactive,inactive,inactive,inactive
Cc1ccc(NC(=O)c2ccc(CN3CCCN(Cc4cccc(O)c4)CC3)cc2)cc1C,25%,33%,4,98% (active),inactive,inactive,inactive,inactive
O=C(NC1CCN(Cc2ccccc2)CC1)c1ccc(-c2nc3cc(Cl)c(Cl)cc3[nH]2)s1,99% (active),17%,-1,103% (active),inactive,inactive,inactive,inactive
Cc1cc2nc(-c3ccc(/C=C/C(=O)NCCc4ccccc4)cc3)[nH]c2cc1C,13%,3%,1,98% (active),inactive,inactive,inactive,inactive
COc1ccc2c(=O)c(-c3ccc(OC(F)(F)F)cc3)c(C)[nH]c2c1,96% (active),0%,-3,97% (active),inactive,inactive,inactive,inactive
COc1ccc(Nc2ccnc3cc(Cl)ccc23)cc1OC,91% (active),36%,3,104% (active),inactive,inactive,inactive,inactive
Cc1cccc2[nH]c(-c3ccc(-c4cccc(CNC5CCN(C)CC5)c4)s3)nc12,73% (active),21%,2,98% (active),inactive,inactive,inactive,inactive
O=C(Nc1ccc2c(c1)CCC2)c1ccc(N2CCN(c3ccncc3)CC2)cn1,58% (active),56% (active),2,99% (active),inactive,inactive,inactive,inactive
N=C(N)c1ccc(C=CC(=O)NCC(O)CNC(=O)C=Cc2ccc(C(=N)N)cc2)cc1 (stereo not given),80% (active),-14%,-1,90% (active),inactive,inactive,inactive,inactive
CCCc1cc2c3c(N)nc(N)nc3ccc2n1C(CC)CC,73% (active),70% (active),-1,102% (active),inactive,inactive,inactive,inactive
